“And” between values parts separate entries of the source, which are not always exact repeats. Equal entries are not always repeated. Records with an inconclusive call do not appear. Where a structure was tested more than once in an assay, its records may differ in their call. The source made the active and inactive calls. Calls follow the shape of the dose curve; as a rule, active = well fitted curve in the direction sought with a large enough effect; inconclusive = small, poorly fitted or top-dose-only effect, or another doubt; inactive = no such curve, though single readings can be large; an effect the other way counts as inactive or inconclusive. Peptide text beside a SMILES is read from it.
What was measured:
MCC-13 = assay: qHTS assay to identify novel small-molecules to repurpose for Merkel cell carcinoma treatment (AID 1296009); conditions: MCC and control cell lines, CellTiter-Glo viability, 72 h; series mostly up to 46 µM; also: nearly all actives have a fitted effect of over 60% in size; also: potency is read from the fitted curve at half-maximal effect
In short: (§1)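 Viability readout: ATP luminescence (CellTiter-Glo) after 72 hr drug exposure at 37 degree celsius. Dose-response format was 8 points for NPC and 11 points for MIPE; data normalized to in-plate controls.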

MCC-26 = assay: as above; conditions: MCC and control cell lines, CellTiter-Glo viability, 72 h; series mostly up to 46 µM
In short: as §1

MKL-1 = assay: as above; conditions: MCC and control cell lines, CellTiter-Glo viability, 72 h; series mostly up to 46 µM
In short: as §1

MKL-2 = assay: as above; conditions: MCC and control cell lines, CellTiter-Glo viability, 72 h; series mostly up to 46 µM
In short: as §1

NIH3T3 = assay: as above; conditions: MCC and control cell lines, CellTiter-Glo viability, 72 h
In short: as §1

UISO = assay: as above; conditions: MCC and control cell lines, CellTiter-Glo viability, 72 h; series mostly up to 46 µM
In short: as §1

WaGa = assay: as above; conditions: MCC and control cell lines, CellTiter-Glo viability, 72 h; series mostly up to 46 µM
In short: as §1

C33A = assay: Primary qHTS to identify gynecologic anti-cancer compounds using libraries of approved drugs and bioactive compounds (AID 1345084); conditions: Gynecologic cancer cell panel viability, ATPlite luminescence, 48 h; series mostly up to 57.5 µM; also: nearly all actives have a fitted effect of over 55% in size
In short: (§2)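 Cell viability after 48 h drug treatment, ATPlite luminescence readout; five doses.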

CASKI = assay: as above; conditions: Gynecologic cancer cell panel viability, ATPlite luminescence, 48 h; series mostly up to 57.5 µM
In short: as §2

CAOV3 = assay: as above; conditions: Gynecologic cancer cell panel viability, ATPlite luminescence, 48 h; series mostly up to 57.5 µM
In short: as §2

[1] = at 44.8 µM (top of the series) unless noted

Measured: Potency

CNC[C@H](O)c1ccc(O)c(O)c1
inactive: MCC-13 | MCC-26 | MKL-1 | MKL-2 | NIH3T3; at 17.4 µM (top of the series) | NIH3T3; at 92 µM (top of the series) | UISO | WaGa | C33A | CASKI

Nc1ccc(S(N)(=O)=O)cc1
inactive: MCC-13 | MCC-26 | MKL-1 | MKL-2 | NIH3T3; [1] | UISO | WaGa | C33A | CAOV3 | CASKI

CC(C)(S)[C@@H](N)C(=O)O
inactive: MCC-13 | MCC-26 | MKL-1 | MKL-2 | NIH3T3; [1] | UISO | WaGa

CN(C)C(=O)COC(=O)Cc1ccc(OC(=O)c2ccc(N=C(N)N)cc2)cc1
inactive: MCC-13 | MCC-26 | MKL-1 | MKL-2 | NIH3T3; [1] | UISO | WaGa | C33A | CAOV3 | CASKI

Cc1cc2c(s1)Nc1ccccc1N=C2N1CCN(C)CC1
inactive: MCC-13 | MCC-26 | MKL-1 | MKL-2 | NIH3T3; [1] | UISO | WaGa | C33A | CASKI

CN(c1nccc(=O)[nH]1)C1CCN(c2nc3ccccc3n2Cc2ccc(F)cc2)CC1
inactive: MCC-13 | MCC-26 | MKL-1 | MKL-2 | NIH3T3; [1] | UISO | WaGa | C33A | CAOV3 | CASKI

CCCCCCCCCCCCCCCCCCCCCCO
inactive: MCC-13 | MCC-26 | MKL-1 | MKL-2 | NIH3T3; [1] | UISO | WaGa

C[Se]CCC(N)C(=O)O (stereo not drawn)
inactive: MCC-13 | MCC-26 | MKL-1 | MKL-2 | NIH3T3; [1] inactive [at 92 µM] | UISO | WaGa

O=C1NC(=O)C(c2ccccc2[N+](=O)[O-])=C1Nc1ccc(O)c(Cl)c1
inactive: MCC-13 | MCC-26 | MKL-1 | MKL-2 | NIH3T3; [1] | UISO | WaGa

CCOC(=O)C1=C[C@@H](OC(CC)CC)[C@H](NC(C)=O)[C@@H](N)C1
inactive: MCC-13 | MCC-26 | MKL-1 | MKL-2 | NIH3T3; [1] | UISO | WaGa

CCCc1cc(=O)[nH]c(=S)[nH]1
inactive and 18.7 µM (active): WaGa
inactive: MCC-13 | MCC-26 | MKL-1 | MKL-2 | NIH3T3; [1] inactive; activator | UISO | C33A | CAOV3 | CASKI

CC1=C(C)C(=O)C(C(CCCCCC(=O)O)c2ccccc2)=C(C)C1=O (stereo not drawn)
inactive: MCC-13 | MCC-26 | MKL-1 | NIH3T3; [1] | UISO | WaGa | C33A | CASKI
23.7 µM (active) and inactive: MKL-2

C[C@]12CCC(=O)C=C1CC[C@@H]1[C@H]2[C@@H](O)C[C@@]2(C)[C@H]1CC[C@]2(O)C(=O)CO
inactive: MCC-13 | MCC-26 | MKL-1 | MKL-2 | NIH3T3; [1] | UISO | WaGa

O=C(O)c1cccnc1Nc1cccc(C(F)(F)F)c1
inactive: MCC-13 | MCC-26 | MKL-1 | MKL-2 | NIH3T3; [1] | UISO | WaGa | C33A | CAOV3 | CASKI

Nc1ccn([C@@H]2O[C@H](CO)[C@@H](O)C2O)c(=O)n1 (stereo partly drawn)
inactive: MCC-13 | MCC-26 | MKL-1 | MKL-2 | NIH3T3; [1] | UISO | WaGa

Clc1ccc(C(Cn2ccnc2)OCc2ccc(Sc3ccccc3)cc2)c(Cl)c1 (stereo not drawn)
inactive: MCC-13 | MCC-26 | MKL-1 | MKL-2 | NIH3T3; [1] | UISO | WaGa | C33A | CASKI

Cc1cc2cc3c(C)cc(=O)oc3c(C)c2o1
inactive: MCC-13 | MCC-26 | MKL-1 | MKL-2 | NIH3T3; [1] | UISO | C33A | CASKI
inactive and 4.69 µM (active): WaGa

CC(C)c1nc(CN(C)C(=O)N[C@H](C(=O)N[C@@H](Cc2ccccc2)C[C@H](O)[C@H](Cc2ccccc2)NC(=O)OCc2cncs2)C(C)C)cs1
inactive: MCC-13 | MCC-26 | MKL-1 | MKL-2 | NIH3T3; [1] | UISO | WaGa | C33A | CASKI

C[C@@H](N)C1CCC(C(=O)Nc2ccncc2)CC1 (stereo partly drawn)
inactive: MCC-13 | MCC-26 | MKL-1 | MKL-2 | UISO | WaGa

O=C1c2c(O)cc(O)cc2OC(c2ccc(O)c(O)c2)C1O (stereo not drawn)
inactive: MCC-13 | MCC-26 | MKL-1 | MKL-2 | UISO | WaGa

COC(=O)[C@H](Cc1ccccc1)NC(=O)[C@@H](N)CC(=O)O (H-Asp-Phe-OMe)
inactive: MCC-13 | MCC-26 | MKL-1 | MKL-2 | UISO | WaGa | C33A | CASKI

CC1(C)NC(=O)N(c2ccc([N+](=O)[O-])c(C(F)(F)F)c2)C1=O
inactive: MCC-13 | MCC-26 | MKL-1 | MKL-2 | UISO | WaGa | C33A | CAOV3 | CASKI
